Reference: PubChem BioAssay (NCI)
About 79,000 compounds went through this panel and 15% of them were active in at least one assay; those are over-represented in the sample as a whole. Active and inactive are the calls of the source. Rule as the data show it: active = growth inhibition above about 70%; inactive = the rest.

Experiment: NCI Yeast Anticancer Drug Screen. Data for the mlh1 rad18 strain (AID 175)
Details: S. cerevisiae mlh1 rad18 strain growth inhibition; at 50.0 µM; stronger effect = higher value
Method in brief: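 Growth inhibition of the yeast strain was measured after compound exposure and expressed relative to vehicle-treated controls. The strain carries defined defects in DNA damage repair.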

| Compound | growth inhibition |
| --- | --- |
| COC(=O)c1ccc(NN)cc1 | 40.9% (inactive) |
| O=[N+]([O-])c1ccc(-c2nc3c(o2)CCC3)cc1 | 3.25% (inactive) |
| Cc1ccc(S(=O)(=O)N/N=C(\C=C\c2ccccc2)c2ccccc2)cc1 | 37.1% (inactive) |
| [N-]=[N+]=NC1=CC(=O)c2cccc3cccc1c23 | 89.5% (active) |
| CCOc1ccc2nc3cc(Cl)ccc3[n+](C)c2c1 | 86.7% (active) |
| Cc1ccc(C(c2ccc(N(C)C)cc2)c2ccc(N(C)C)cc2)cc1 | 92.7% (active) |
| O=[N+]([O-])c1ccc2c(c1)[n+]([O-])c1[nH]c3ccccc3c1[n+]2[O-] (tested in a mixture with another compound) | 86.3% (active) |
| C/C(=N\NC(=S)N1CCCCCC1)c1cccc2cccnc12 | 86.2% (active) |
| CC(C)c1cc(O)c(C(C)(C)C)cc1Cl | 86.8% (active) |
| CN(C)c1ccc(/C=C(/NC(=O)c2ccccc2)c2nc3ccc(Cl)cc3[nH]2)cc1 | 73.8% (active) |
| CC(C)(C)c1ccc2c(c1)C(O)(c1ccccc1)C1OC1(C(C)(C)C)C2=O (stereo not given) | 93.2% (active) |
| CCCCCCCCCCCCOP(=O)(N1CC1(C)C)N1CC1(C)C (stereo not given) | 80.5% (active) |
| Cc1ccc(C(=O)CC(N)C(=O)O)cc1 (stereo not given) | 8.95% (inactive) |
| COC(=O)CCC(=O)NCCc1ccc2c([nH]c3ccccc32)c1C | 91% (active) |
| Nc1ccc(C(=O)N/C(=C\C=C\c2ccco2)c2nc3c4c(ccc3[nH]2)C(=O)c2ccccc2C4=O)cc1 | 90.5% (active) |
| Oc1ccc(CCCCCc2ccc(O)cc2)cc1 | 99.5% (active) |
| O=C(O)C1C(C(=O)O)C2C(=O)C=CC1N2Cc1ccccc1 (stereo not given) | 87.8% (active) |
| CC1(C)CC(=O)C(c2ccccc2[N+](=O)[O-])=C(O)C1 | 99.2% (active) |
| ON(Cc1ccccc1)C(=S)c1ccccc1 | 90.7% (active) |
| CCCCC(O)(c1ccc2nc(NC(=O)OC)[nH]c2c1)c1cccs1 (stereo not given) | 94.5% (active) |

| Compound | growth inhibition |
| --- | --- |
| O=C(O)CC/C(=N\Nc1ccccc1)C(=O)O | 97% (active) |
| CC(C)(c1ccc(OC#N)cc1)c1ccc(OC#N)cc1 | 47% (inactive) |
| C=CC(C)(CCC=C(C)C)OC(=O)Nc1ccccc1 (stereo not given) | -4.25% (inactive) |
| Cc1ccc(Cc2nc(=S)[nH][nH]2)cc1 | -34.8% (inactive) |
| Cc1c(Cl)c(S(N)(=O)=O)cc2c1NC=NS2(=O)=O | -16.6% (inactive) |
| O=C(c1cccnc1)N(C1CCCCC1)C1CCCCC1 | -2.25% (inactive) |
| COc1cc(NCC(C)(O)CN2CCC(C)CC2C)c2ncccc2c1 (stereo not given) | 83.7% (active) |
| O=C1C=CC(=Nc2cccc3c2-c2ccccc2C3)O1 | 85.6% (active) |
| CC(O)c1c2c(cc3c1CC1(C3)Cc3cc4c(c(C(C)O)c3C1)CCC4)CCC2 (stereo not given) | 88.3% (active) |
| CCCCCCCCCCCCCCCC[N+](C)(C)CCl | 80.1% (active) |
| CCCCC(CC)CNc1ncnc2c1cnn2C (stereo not given) | 32.8% (inactive) |
| O=C1NN(C2=NNC3(C(=O)N2)c2ccccc2-c2ccccc23)C(c2ccccc2)=N/C1=C/c1ccc(Cl)cc1 | 44.1% (inactive) |
| CCCCc1ccc2nccc(N/N=C/c3ccc(OC)c4ccccc34)c2c1 | 90.1% (active) |
| CC(C)(C[NH-])C[NH-].[Cl][Pt+2]([Cl])([Cl])[Cl] | 57.5% (inactive) |
| O=C(O)C1(Cc2ccc3c(c2)CCC3)Cc2ccccc2C1 | 86.8% (active) |
| CCN(CC)C(C)(C)C(=O)/C=C/c1ccc(Cl)cc1 | 19.7% (inactive) |
| CCc1ccccc1NC(=O)C(=O)C(C#N)c1c(Cl)cccc1Cl (stereo not given) | 14.7% (inactive) |
| COc1c(OC)c(C2(O)C(=O)N(C)c3ccccc32)c(OC)c(OC)c1C1(O)C(=O)N(C)c2ccccc21 (stereo not given) | 7.15% (inactive) |
| Nc1ccc2ccccc2c1N=Cc1ccccc1[N+](=O)[O-] | 84.3% (active) |
| O=[N+]([O-])C1=Cc2cc(Cl)ccc2OC1c1cccc2ccccc12 (stereo not given) | 75.8% (active) |
